According to PubChem BioAssay (NCI):
About 83,000 compounds went through this panel and 20% of them were active in at least one assay; those are over-represented in the sample as a whole.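 Percent growth is the endpoint: 0 to 100 indicates growth inhibition (40 means 60% inhibition), 0 means no net growth, and negative values indicate cell death.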 A number with no mark means an inactive call. Calls of active or inactive are those of the source. How the source made its calls: active means growth percent below 10; inactive means the rest.

Each compound was assayed on CAKI-1 renal (assay: NCI-60 one-dose screen, 48 h (100 = growth as untreated, 0 = no growth, -100 = all killed)). Details: 10 µM unless noted.
In the case of `O=C(NCCCNC(=O)OCc1ccc2cccc(O)c2n1)OCc1ccc2cccc(O)c2n1`, the growth is reported as 21%.
`CCN(CC)CCCC(C)Nc1ccnc2cc(Cl)c(SCc3ccccc3)cc12` (stereo not given) was tested, and the growth was -62.2% (active).
`Cc1ccc(C2=C/C(=C/c3ccc(Br)cc3)C(=O)N2CCc2ccc(S(N)(=O)=O)cc2)cc1` showed a growth of 65%.

Each compound was assayed on A498 renal in the same assay as above. Details: 10 µM unless noted.
With `C=C(C)[C@@H]1CC[C@]2(C(N)=O)CC[C@]3(C)[C@H](CC[C@@H]4[C@@]5(C)CC[C@H](O)C(C)(C)[C@@H]5CC[C@]43C)[C@@H]12` the growth was -28.3% [100 µM] (active).
`CCN1CCN(CC(=O)Nc2nc3ccc(NCc4ccc(Cl)cc4)cc3s2)CC1` gave a growth of 58.4%.
`COc1cc(C)cc2oc3oc(=O)c(C(=O)c4cc5cc(Br)ccc5o4)cc3c(=O)c12` gave a growth of 92.2%.
`O=S(=O)(NCCCNc1nccc(-c2c(-c3cccc(F)c3)nc3occn23)n1)c1cccc2ccccc12` showed a growth of 28.9%.
In the case of `CC1(C)[C@@H](NOCCCN)CC[C@]2(C)[C@H]3C(=O)C=C4[C@@H]5C[C@](C)(C(=O)O)CC[C@]5(C)CC[C@@]4(C)[C@]3(C)CC[C@@H]12`, the growth is reported as -88.7% [100 µM] (active).
`O=c1[nH]c(CN2CCN(c3cccc(Cl)c3)CC2)nc2cc(Cl)ccc12` showed a growth of 114%.
With `COc1cc2c(O)n(CCCN3CCOCC3)c3c4cnc5cccc(c(=O)c3c2cc1OC)c54` the growth was 56.1%.
For `CCOC(=O)c1sc2nc(-c3cc(OC)c(OC)c(OC)c3)nc(N3CCOCC3)c2c1C`, the growth was -0.941% (active).
Work on `Cc1cc(C)c(S(=O)(=O)/N=c2/n(-c3ccccc3)nc3n2CCN3C2=NCCN2)c(C)c1` yielded a growth of 61.8%.
`Cc1ccc(S(=O)(=O)N/N=C2\CC3CCC2(C)C3(C)C)cc1` (stereo not given) was tested, and the growth was 105%.
`N#C/C(C(=O)c1ccccc1)=C1/C(=O)Nc2ccccc21` was tested, and the growth was 89%.
Compound `CCc1ccc(C2=C/C(=C/c3ccccc3)C(=O)N2CCc2ccc(S(N)(=O)=O)cc2)cc1` has a growth of 88.7%.
For `CC(C)C1=NOC(=O)C1=Cc1cn(-c2ccco2)nc1-c1ccccc1`, the growth was 98.6%.
In the case of `COc1cc(Cl)cc(-c2nn(C(=O)NS(=O)(=O)c3ccccc3)cc2-c2ccncc2)c1`, the growth is reported as 82.9%.
Compound `C=C(C)[C@@H]1CC[C@]2(COCCC#N)CC[C@]3(C)[C@H](CC[C@@H]4[C@@](C)(CCCNCCC#N)[C@H](C(=C)C)CC[C@]43C)[C@@H]12` has a growth of 90.5% [100 µM].
Compound `COc1ccc(N(c2nc(-c3ccc([N+](=O)[O-])cc3)cs2)C(C)C)cc1` has a growth of 59.5%.
Compound `NS(=O)(=O)c1ccc(CCN2C(=O)/C(=C\c3ccccc3)C=C2c2ccc(Cl)cc2)cc1` has a growth of 65.6%.
For `O=C1C(Cl)=C(Nc2ccc3cn[nH]c3c2)C(=O)c2ccccc21`, the growth was 93%.
`CC(C)c1ccc(C(=O)Nc2sc3c(c2C#N)CCC(=O)C3)cc1` showed a growth of 24.6%.
`Cc1ccc2c(c1)/C(=N\N=C/c1cn(C(C)C)c3ccccc13)C(=O)N2` gave a growth of 86.1%.
In the case of `O=C(C[n+]1ccn(CC(OCc2ccc(Cl)cc2Cl)c2ccc(Cl)cc2Cl)c1)c1ccc(F)cc1` (stereo not given), the growth is reported as -12.3% (active).
`CCOc1cccc2c(NC(C)CCCN(CC)CC)c(C)cnc12` (stereo not given) was tested, and the growth was 97.7%.
For `O=C(Nc1cccc2ccccc12)c1cc2ccccc2cc1O`, the growth was -13.8% (active).
Work on `Cc1cc(C)nc(SCC(=O)Nc2cccc(N=Cc3ccccc3O)c2)n1` yielded a growth of 82.5%.
`CSc1nc2c(c(=O)n1C)C1(C(=O)N(Cc3ccccc3)c3ccccc31)c1c(nc(SC)n(C)c1=O)N2` was tested, and the growth was 72.6%.
With `O=C1COCCN1c1ccc(NCc2cn(Cc3ccc(F)cc3)c3ccccc23)cc1` the growth was -91.7% (active).
`CCN(CCO)CCC(=O)c1ccc([N+](=O)[O-])cc1` showed a growth of 87%.
In the case of `O=C(Nc1cccc(C2=NCCN2)c1)c1cccc(C(=O)Nc2cccc(C3=NCCN3)c2)c1`, the growth is reported as 111%.
With `CC(C)[C@H]1CCC2=C3CC[C@]45OC(=O)[C@@]6(CCC(C)(C)C[C@H]64)CC[C@@]5(C)[C@]3(C)CC[C@@]21C` the growth was 103% [100 µM].
In the case of `COc1ccc(/C=C2\N=C(Nc3ccccc3)N(NC(=O)c3ccccn3)C2=O)cc1`, the growth is reported as 81.5%.
Work on `Nc1nnc(CSc2nnc3n(Cc4ccccc4)c(=O)c4c5c(sc4n23)CCCC5)s1` yielded a growth of 103%.
With `O=C(NCCCNC(=O)OCc1ccc2c(Br)cc(Br)c(O)c2n1)OCc1ccc2c(Br)cc(Br)c(O)c2n1` the growth was -2.82% (active).
Work on `CCn1cc(-c2[nH]c(=S)ncc2-c2ccc(Cl)cc2)c(-c2ccc(Br)cc2)n1` yielded a growth of 106%.
With `Cc1cccc(C[C@H](NC(=O)Nc2ccc(Cl)cc2F)C(=O)N[C@@H]2C(=O)N3C[C@H](O)C[C@H]3C(=O)N3CCCC[C@H]3C(=O)N[C@@H](C)C(=O)N3C[C@H](C)C[C@H]3C(=O)O[C@H]2C)c1` the growth was -4.82% (active).
For `O=C(NCCCNC(=O)OCc1ccc2cccc(O)c2n1)OCc1ccc2cccc(O)c2n1`, the growth was 60.9%.
In the case of `CCN(CC)CCCC(C)Nc1ccnc2cc(Cl)c(SCc3ccccc3)cc12` (stereo not given), the growth is reported as -90.1% (active).
`Cc1ccc(C2=C/C(=C/c3ccc(Br)cc3)C(=O)N2CCc2ccc(S(N)(=O)=O)cc2)cc1` showed a growth of 78.5%.
